Compounds with a hit are over-represented: about 21% of the library has one in this group of screens.
HCMV antiviral: qHTS Assay for inhibitors of the human cytomegalovirus (HCMV). activity change, negative = inhibition, % at 57.5 µM. AID 1259415, 2018. HFF cells, HCMV-luciferase reporter, 72 h; active compounds read low. 4.5% of 410,000 active; in the data active means activity change below about -60%; inconclusive means no clear call, values can overlap the other calls; inactive means above about -39%; further: on the % scale 0 is the no-effect control and ±100 the full control effect
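Inhibition of viral replication was scored as loss of reporter luminescence in HFFs infected with HCMV-luciferase (MOI 1 PFU/cell) for 72 h; compounds tested at 2 doses, normalized to buffer and Salinomycin controls.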
HCV inhibitor: qHTS Assay for Inhibitors of Hepatitis C Virus (HCV) | Huh7.5.1 HCVcc-Cre infection, luciferase reporter, 44 h | 3.4% of 340,000 active | Potency, µM (highest dose often 41.8 µM), without a hit: at the highest dose activity change, negative = inhibition, most hits filed as inhibitors; further: potency means the concentration at half of the fitted maximal effect; on the % scale 0 is the no-effect control and ±100 the full control effect
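Whole-lifecycle infectious HCVcc-Cre system; cells 1,000/well, compound then virus (~0.5 moi) added 4 h after plating, 44 h culture. Luciferase read 15 sec following 15 min substrate incubation, room temp.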
Pf growth 48h: Primary qHTS for delayed death inhibitors of the malarial parasite plastid, 48 hour incubation | P. falciparum luciferase growth in erythrocytes, 48 h | Potency, µM (highest dose often 28.7 µM), for inactives: at the highest dose activity change, negative = inhibition, usual class: inhibitors | 5.9% of 310,000 active | AID 504832, 2011; further: potency means the concentration at half of the fitted maximal effect; on the % scale 0 is the no-effect control and ±100 the full control effect
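Read-out is firefly luciferase luminescence from an integrated reporter in P. falciparum, so falling signal marks reduced parasite growth. Infected erythrocytes were at 2% hematocrit and 0.1% parasitemia (final) in Albumax-supplemented RPMI 1640.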
Shiga toxin inh: A qHTS for Small Molecule Inhibitors of Shiga Toxin | Vero cells, Shiga toxin protein synthesis inhibition reporter | inhibition, % at 38.7 µM | 9.2% of 290,000 active; in the data active means inhibition mostly above about 28%, no sharp cut-off; inactive means mostly below about 43%; further: 0% is about no effect
Pf growth 96h: Primary qHTS for delayed death inhibitors of the malarial parasite plastid, 96 hour incubation | P. falciparum luciferase reporter growth, 96 h | Potency, µM (titrated, usually from 28.7 µM), inactives show top-dose activity change, negative = inhibition, most hits filed as inhibitors | 6.9% of 320,000 active; further: potency means the concentration at half of the fitted maximal effect; on the % scale 0 is the no-effect control and ±100 the full control effect
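Luminescence readout: decreased luciferase signal marks inhibited growth of reporter-expressing P. falciparum in infected red cells (2% hematocrit, 0.05% parasitemia final), exposed to compound two generations (96 h, 37 C, 5% CO2).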
Cycloheximide cs: Cycloheximide Counterscreen for Small Molecule Inhibitors of Shiga Toxin | cell reporter, cycloheximide protein synthesis inhibition counterscreen | max response, % | 12% of 300,000 active | AID 2314, 2010; in the data active means max response mostly above about 13%, no sharp cut-off; inactive means mostly below about 14%; further: read at 38.3 µM for the half of the compounds with a filed dose; 0% is about no effect
HCV inh confirm: qHTS Assay for Inhibitors of Hepatitis C Virus (HCV): Confirmation Assay for Cherry-picked Compounds. Potency, µM (series often up to 41.8 µM), for the others: at the highest dose activity, negative = inhibition, most hits filed as inhibitors. shares compounds with HCV inhibitor. HCVcc-Cre infectious virus cell assay, luciferase, inhibition. 78% of 640 active; further: potency means the concentration at half of the fitted maximal effect; nearly all actives have a fitted effect of over 80% in size
HCV cytotox: qHTS Assay for Inhibitors of Hepatitis C Virus (HCV): Cytotoxicity Counterscreen for Cherry-picked Compounds; shares compounds with HCV inhibitor; HCV host cell line cytotoxicity counterscreen; Potency, µM (titrated, usually from 41.8 µM), for the others: top-dose activity change, negative = cytotoxicity, hits mostly inhibitors; 22% of 640 active;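 further: potency means the concentration at half of the fitted maximal effect; 44 h compound exposure; on the % scale 0 is the no-effect control and ±100 the full control effect; nearly all actives have a fitted effect of over 55% in size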
* = called active by the depositor; ? = inconclusive; nt = no result given; [ ] = another dose, or the depositor's remark. Unless noted, the call rests on the fitted dose curve; in most records, active means well fitted curve in the direction sought with a large enough effect; inconclusive means small, poorly fitted or top-dose-only effect, or another doubt; inactive means no such curve, though single readings can be large; an effect the other way counts as inactive or inconclusive.

SMILES	HCMV antiviral	HCV inhibitor	Pf growth 48h	Shiga toxin inh	Pf growth 96h	Cycloheximide cs	HCV inh confirm	HCV cytotox
CN(C)S(=O)(=O)c1cc(NC(=O)c2cc(=O)[nH]c3ccccc23)ccc1Cl	nt	nt	-17%	7	-11%	1	nt	nt
O=C(Nc1ncc(Cc2ccc(C(F)(F)F)cc2)s1)c1ccc(-c2cccc([N+](=O)[O-])c2)o1	?	2.5µM*	?	-11	0.37µM*	-2	13µM*	?
COc1ccc(NC(=O)c2cccc(S(=O)(=O)N3CCN(c4ccccc4)CC3)c2)c(OC)c1	-28	?	10µM*	nt	?	nt	22µM*	9%
CCCCOC(=O)c1ccc(NC(=O)c2ccc3c(c2)CCN3S(=O)(=O)c2ccccc2)cc1	-26	nt	nt	nt	nt	nt	nt	nt
CC(NC(=O)c1cc2c(=O)n3ccccc3nc2n(CC2CCCO2)c1=N)c1ccccc1 (stereo not given)	-22	2.2µM*	13µM*	-10	19%	-3	11µM*	28%
COc1ccc(CNc2ncnc3cc(Cl)ccc23)cc1	-65*	8.9µM*	31%	0	?	-2	25µM*	?
O=C(Nc1ccc(F)cc1)c1cnccn1	-3	nt	nt	nt	nt	nt	nt	nt
O=C(CCCn1nnnc1CN1CCOCC1)N1CCC(c2ccccc2Cl)C1 (stereo not given)	34	-5%	?	3	5%	-2	nt	nt
COc1cc(C(=O)O/N=C(\N)c2ccc([N+](=O)[O-])cc2)cc(OC)c1OC	0	?	?	-5	0%	-3	?	26%
COc1ccc(/C(C)=N/NS(=O)(=O)c2cc(C)ccc2C)c(OC)c1	?	-4%	0%	-6	?	6	nt	nt
C=CCC[C@H](Cc1ccc(F)cc1)C(=O)OC[C@@H](Cc1c[nH]c2ccccc12)NC(=O)[C@@H](CC=C)CC(=O)N[C@H](CO)Cc1ccccc1	-4	?	nt	nt	nt	nt	nt	nt
COc1ccc(NC(=S)NCCSc2ccc(Cl)cc2)c(OC)c1	-26	5.6µM*	-24%	-5	-9%	-1	25µM*	-24%
COC(=O)c1ccc(OC(=O)CS(=O)c2ccccc2[N+](=O)[O-])cc1 (stereo not given)	10	12%	34%	2	-32%	-1	nt	nt
COc1ccccc1NC(=O)c1ccc(SCC(=O)NCc2ccccc2Cl)c([N+](=O)[O-])c1	-4	?	2%	-7	4%	8	?	43%
Cc1ccc2cc(CN(Cc3ccco3)S(=O)(=O)c3c(C)ccc4nsnc34)c(=O)[nH]c2c1	-10	?	?	30	4%	-2	nt	nt
COc1ccc(CNc2cccc3[nH]c(C(F)(F)F)nc23)cc1OC	2	5.6µM*	1.5µM*	-9	-11%	-5	22µM*	3%
CC1CCCN(CC(O)COc2ccc(-c3ccccc3)cc2)C1 (stereo not given)	-28	2.8µM*	?	-5	0%	1	16µM*	52%
CC(C)(CNC(=O)C1CCN(S(=O)(=O)c2cc([N+](=O)[O-])ccc2Cl)CC1)N1CCOCC1	-16	?	?	nt	?	nt	nt	nt
Cc1cccc(C)c1Nc1c(-c2ccccc2F)nc2cccc(C)n12	-28	nt	nt	-7	nt	-1	nt	nt
Cc1cc2c(cc1C)NC(c1cccc(Br)c1)=C(N(Cc1ccccc1)C(=O)C(=O)c1ccccc1)C(=O)N2	-6	nt	nt	nt	nt	nt	nt	nt
CCn1cc(C(=O)NCCc2ccc(Cl)cc2)c(=O)c2cc(S(=O)(=O)N3CCc4ccccc4C3)ccc21	18	nt	nt	nt	nt	nt	nt	nt
Cc1sc(NC(=O)Cc2ccc3c(c2)OCO3)nc1-c1ccc2c(c1)CCN2C(=O)c1cccc(F)c1	?	4µM*	?	3	6.6µM*	-1	3.5µM*	?
COc1ccc(NS(=O)(=O)c2ccc3nc(COc4ccc5ccccc5c4)[nH]c3c2)cc1	?	7.9µM*	6%	-16	?	-3	20µM*	-91%
Cc1cccc(NC(=O)C(Cc2ccccc2)N2Cc3ccccc3C2=O)c1C (stereo not given)	-23	nt	nt	nt	nt	nt	nt	nt
CCN(CC)CCCNC(=O)c1cc(-c2ccc(Cl)cc2)on1	15	8.9µM*	?	6	1%	1	22µM*	6%
SMILES	HCMV antiviral	HCV inhibitor	Pf growth 48h	Shiga toxin inh	Pf growth 96h	Cycloheximide cs	HCV inh confirm	HCV cytotox
O=C(c1ccc(Br)o1)N1CCN(Cc2ccc3c(c2)OCO3)CC1	-15	-5%	0%	21	?	-2	nt	nt
Cc1ccc2c(c1)[C@H]1[C@H](CO2)[C@H](c2ccccc2)[C@]2(C)C(=O)N(Cc3ccc(F)cc3)CC(=O)N12	21	?	nt	nt	nt	nt	?	24%
CSc1ccc(Cl)c(C(=O)N2CCN(c3ncccn3)CC2)c1	6	14%	-27%	nt	-26%	nt	nt	nt
COc1ccccc1C(=O)NCC(=O)OCC(=O)c1cccc2ccccc12	-11	9%	-18%	nt	30%	nt	nt	nt
N=c1c(C(=O)NCc2ccco2)cc2c(=O)n3ccccc3nc2n1Cc1ccccc1	21	3.2µM*	?	-3	nt	4	3.5µM*	?
COc1nc(Nc2nc3ccccc3c(=O)[nH]2)nc2ccc(C)cc12	-100*	3.2µM*	2.6µM*	-8	?	2	7µM*	?
COc1ccc(Cn2cnc3c(NS(C)(=O)=O)c(C)c(C)cc32)cc1	98	3.2µM*	?	-1	?	-1	0.011µM*	5%
N=c1c(C(=O)NCc2ccc3c(c2)OCO3)cc2c(=O)n3ccccc3nc2n1Cc1cccnc1	-13	6.3µM*	10µM*	-4	3%	-2	14µM*	0%
N=c1c(C(=O)NC2CCCCC2)cc2c(=O)n3ccccc3nc2n1CC1CCCO1 (stereo not given)	3	-26%	?	8	?	-3	nt	nt
COc1cc(NC(=O)c2ccc3c(c2)OCO3)ccc1NC(=O)c1ccco1	-8	?	21%	4	-13%	1	?	8%
COC1OC2COC(c3ccccc3)OC2C(OC(C)=O)C1OC(C)=O (stereo not given)	58	14%	nt	nt	nt	nt	nt	nt
COc1ccc(C(C)=O)c(Oc2cc(NN3CCCCC3)c([N+](=O)[O-])cc2[N+](=O)[O-])c1	17	41%	-15%	18	0%	2	nt	nt
COC(=O)c1ccc(N/N=C/c2cc([N+](=O)[O-])cc(OC)c2O)cc1	7	16%	20%	15	85%	-2	nt	nt

Screening data from PubChem.
